# Test results published in PubChem BioAssay (EPA / NIEHS).
# Records with an inconclusive call do not appear. Activity calls are given as the source filed them. How the source made its calls: active means hit-call score of the fitted dose curve at least 0.9, where 1 is the maximum; inconclusive means response in the unintended direction; inactive means score below 0.9.
# Read-out: alkyl and aryl transferase (GSTA2), GSTA2 (gene 2939)
# Assay: CLD_GSTA2_6hr: CellzDirect (CLD) Gene Expression Assay for alkyl and aryl transferase (GSTA2) at 6 hours (AID 2283666)
# Protocol: CLD_6hr is a cell-based, multiplexed-readout assay that uses hepatocyte, a human liver primary cell, with measurements taken at 6 hours after chemical dosing in a 96-well plate.CLD_GSTA2_6hr is one of 16 assay component(s) measured or calculated from the CLD_6hr assay. It is designed to make measurements of mRNA induction, a form of inducible reporter, as detected with chemiluminescence signals by Quantitative Nuclease Protection Assay (qNPA) technology.Data from the assay component CLD_GSTA2_6hr was analyzed at the endpoint, CLD_GSTA2_6hr, in the positive analysis fitting direction relative to DMSO as the negative control and baseline of activity. Using a type of inducible reporter, gain-of-signal activity can be used to understand changes in the reporter gene as they relate to the gene GSTA2. Furthermore, this assay endpoint can be referred to as a primary readout. To generalize the intended target to other relatable targets, this assay endpoint is annotated to the transferase intended target family, where subfamily is alkyl and aryl transferase.
# Human hepatocyte cultures were treated daily for two consecutive days with fresh dosing solutions containing appropriate concentrations of the 320 ToxCast chemicals (chemical identities were blinded to CellzDirect and other ToxCast collaborators), vehicle control (0.2% DMSO), and positive control inducers as summarized in Table 1. Due to the large number of treatment groups and chemicals examined, the ToxCast chemicals were divided into two groups (spanning two independent cultures of hepatocytes from separate donor preparations (Hu778: ToxCast plates 1 and 2; Hu776: ToxCast plates 3 and 4). Each preparation of human hepatocyte cultures was treated with respective vehicle control, medium only control, set of six positive controls/reference chemicals for the five hepatic receptor pathways, and a subset of eight of the ToxCast chemicals (indoxacarb, pyrithiobac-sodium, norflurazon, cyhalofop-butyl, methomyl, thiram, acetochlor, and propiconazole). These replicate data, coupled with internal replicates designed within the blinded ToxCast chemical library, provided additional data to evaluate interindividual differences between hepatocyte preparations and their potential impact on chemical profiles.Cell morphology and integrity were evaluated using phase-contrast microscopy as an indicator of hepatocyte cell health (Tyson & Green, 1987). Cultures for each treatment group (i.e., media, vehicle [0.2% DMSO], positive control inducers [multiple concentrations], and the ToxCast chemicals [multiple concentrations]) were observed and cell morphology was assessed relative to vehicle control cultures at each harvest time point (0, 6, 24, or 48 h). […] Images were evaluated at the conclusion of the study to assess changes in cell integrity and account for the effects of chemical exposure on uncharacteristic changes in concentration-dependent gene expression profiles. The results from these determinations of apparent cytotoxicity were annotated (yes/no) alongside the corresponding qNPA data for reference.At the conclusion of each treatment period, hepatocyte cultures (96-well) were washed with 1 volume of HBSS, lysed by addition of 25 ul ArrayPlate lysis buffer (HTG, Tucson, AZ), and 70 ul/well of Denaturation Oil, denatured by incubation at 95C for 10 min, and frozen at approximately -70C until analysis by nuclease protection assay (qNPA) (Roberts et al., 2007). For qNPA analysis, cell lysates were thawed at 50C for approximately 30 min, qNPA probes were added, and samples were incubated at 95C for 10 min to begin the detection process by denaturing the target RNA, dissociating the duplexes and secondary structure hybridization. At the conclusion of the hybridization period, S1 nuclease reagent was added to each sample to digest all nonprotected nucleotides at 50C for 60-90 min. […]
row,SMILES,outcome
1,C[N+]1(C)CCCCC1,inactive
2,CCOP(=S)(OCC)Oc1cc(C)nc(C(C)C)n1,inactive
3,CCOP(=O)(NC(C)C)Oc1ccc(SC)c(C)c1 (stereo not given),inactive
4,CSc1nc(NC(C)C)nc(NC(C)C)n1,inactive
5,CCOC(=O)COc1cc(-c2nn(C)c(OC(F)F)c2Cl)c(F)cc1Cl,inactive
6,CCOP(=S)(OCC)Oc1ccc2c(C)c(Cl)c(=O)oc2c1,inactive
7,CNC(=O)Oc1cccc2c1OC(C)(C)O2,inactive
8,COc1ccc(C(=CC(=O)N2CCOCC2)c2ccc(Cl)cc2)cc1OC,inactive
9,CCCCOC(=O)c1ccccc1C(=O)O,inactive
10,CNC(=O)ON=C(SC)C(=O)N(C)C,inactive
11,C#CCC1=C(C)C(OC(=O)C2C(C=C(C)C)C2(C)C)CC1=O (stereo not given),inactive
12,CC(Oc1cccc(Cl)c1)C(=O)O (stereo not given),inactive
13,CNc1cnn(-c2cccc(C(F)(F)F)c2)c(=O)c1Cl,inactive
14,CCCOc1nn(C(=O)NS(=O)(=O)c2ccccc2C(=O)OC)c(=O)n1C,inactive
15,CC1=NNC(=O)N(/N=C/c2cccnc2)C1,inactive
16,C=C(C)[C@H]1Cc2c(ccc3c2O[C@@H]2COc4cc(OC)c(OC)cc4[C@@H]2C3=O)O1,inactive
17,CC(C)=CC1C(C(=O)OCN2C(=O)C3=C(CCCC3)C2=O)C1(C)C (stereo not given),inactive
18,CCOP(=S)(OCC)Oc1ccc([N+](=O)[O-])cc1,inactive
19,CC[C@H](C)[C@H]1O[C@]2(C=C[C@@H]1C)C[C@@H]1C[C@@H](C/C=C(\C)[C@@H](O[C@H]3C[C@H](OC)[C@@H](O[C@H]4C[C@H](OC)[C@@H](NC)[C@H](C)O4)[C@H](C)O3)[C@@H](C)/C=C/C=C3\CO[C@@H]4[C@H](O)C(C)=C[C@@H](C(=O)O1)[C@]34O)O2,inactive
20,COP(=O)(OC)C(O)C(Cl)(Cl)Cl (stereo not given),inactive

row,SMILES,outcome
1,CCCOCC(=Nc1ccc(Cl)cc1C(F)(F)F)n1ccnc1,inactive
2,CCc1cnc(C2=NC(C)(C(C)C)C(=O)N2)c(C(=O)O)c1 (stereo not given),inactive
3,N#CSCSC#N,inactive
4,CCc1cccc(CC)c1N(COC)C(=O)CCl,inactive
5,CC(C)[C@H](C(=O)O[C@H](C#N)c1cccc(Oc2ccccc2)c1)c1ccc(Cl)cc1,inactive
6,COc1cccc(C(=O)NN(C(=O)c2cc(C)cc(C)c2)C(C)(C)C)c1C,inactive
7,COc1cc(OC)nc(Sc2cccc(Cl)c2C(=O)O)n1,inactive
8,COP(=O)(OC)SCn1c(=O)oc2cc(Cl)cnc21,inactive
9,S=C1NCCN1,inactive
10,COP(=O)(OC)OC(Br)C(Cl)(Cl)Br (stereo not given),inactive
11,CCc1cccc(C)c1N(C(=O)CCl)C(C)COC (stereo not given),inactive
12,CNC(=O)ON=C(C)SC,inactive
13,CN1COCN(Cc2cnc(Cl)s2)C1=N[N+](=O)[O-],inactive
14,O=c1ccc(=O)[nH][nH]1,inactive
15,Cc1nn(-c2cc(NS(C)(=O)=O)c(Cl)cc2Cl)c(=O)n1C(F)F,inactive
16,CCCCN(CC)c1c([N+](=O)[O-])cc(C(F)(F)F)cc1[N+](=O)[O-],inactive
17,CC(COc1ccc(Oc2ccccc2)cc1)Oc1ccccn1 (stereo not given),inactive
18,CC1(C(=O)Nc2ccc(O)c(Cl)c2Cl)CCCCC1,inactive
19,CN(C)[C@@H]1C(=O)C(C(N)=O)=C(O)[C@@]2(O)C(=O)C3=C(O)c4c(O)cccc4[C@@](C)(O)[C@H]3[C@H](O)[C@@H]12,inactive
20,CSC1=N[C@@](C)(c2ccccc2)C(=O)N1Nc1ccccc1,inactive
